The full list was thinned out, with the strongest signals kept by preference.
What was measured:
Assay in all cases: glycan array binding signal (z-score within array); higher = stronger binding
Conditions in all cases: glycan notation: IUPAC condensed, linker removed
[1] = biological target: Fuc(a1-2)Gal(b1-4)GlcNAc(b1-3)Gal(b1-4)GlcNAc
How it was run: (§1)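 Negative Z-scores can be read as non-binding. The Z-score is calculated within each array and then averaged across arrays of one protein sequence at different concentrations or buffers and across linkers. Arrays, 3228 in all, were curated from the Consortium for Functional Glycomics database and kept only where the protein sequence was available.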

[2] = biological target: Gal(b1-3)GalNAc(b1-3)Gal(b1-4)Glc
How it was run: as §1

[3] = biological target: Gal(b1-4)GlcNAc(b1-2)Man(a1-3)[Gal(b1-4)GlcNAc(b1-2)Man(a1-6)]Man(b1-4)GlcNAc(b1-4)GlcNAc
How it was run: as §1

[4] = biological target: GlcNAc(b1-2)Man(a1-3)[GlcNAc(b1-2)Man(a1-6)]Man(b1-4)GlcNAc(b1-4)GlcNAc
How it was run: as §1

[5] = biological target: GlcNAc(b1-3)Gal(b1-4)GlcNAc
How it was run: as §1

[6] = biological target: Man(a1-2)Man(a1-3)[Man(a1-3)[Man(a1-6)]Man(a1-6)]Man(b1-4)GlcNAc(b1-4)GlcNAc
How it was run: as §1

[7] = biological target: Man(a1-3)[Man(a1-6)]Man(b1-4)GlcNAc(b1-4)GlcNAc
How it was run: as §1

[8] = biological target: Neu5Ac(a2-6)Gal(b1-4)GlcNAc(b1-2)Man(a1-3)[Neu5Ac(a2-6)Gal(b1-4)GlcNAc(b1-2)Man(a1-6)]Man(b1-4)GlcNAc(b1-4)GlcNAc
How it was run: as §1

[9] = biological target: Neu5Ac(a2-6)Gal(b1-4)GlcNAc(b1-3)Gal(b1-4)[Fuc(a1-3)]GlcNAc(b1-3)Gal(b1-4)[Fuc(a1-3)]GlcNAc
How it was run: as §1

[10] = biological target: Neu5Ac(a2-6)GalNAc(b1-4)GlcNAc
How it was run: as §1

B1: Tulipa lectin C-1 (Tulipa hybrid) (protein)
chain: MGMALVVALAVALASTVAGQQNVLLSGNTLANEESLSYGSVKFIMQNDCNLVLYGGGFQSNTASNGKKCTLTLNNNGHLIINDGLTGRVVWRNSNAQNPVGRYAAVLRPAPGTADVAIYGPAIWSTNDEFSYQESGVVPHKLGRETPNLPRMQNLLFSGQTLYGTDGMLSSNDGSTTFELSKCQLSLSLGNEVKWKVAPTVENGKENYCHVRLDHRGHLSLLNDDNVVLFRSIPTNGVEPPIGDYVLIVEKGAGYIYGPPIWNTYDNRRYKVASA
What does the source list for B1?
glycan array binding signal (z-score) [1]: -0.2; glycan array binding signal (z-score) [2]: -0.226; glycan array binding signal (z-score) [3]: 5.37; glycan array binding signal (z-score) [4]: 4.39; glycan array binding signal (z-score) [5]: -0.23; glycan array binding signal (z-score) [6]: -0.179; glycan array binding signal (z-score) [7]: 4.98; glycan array binding signal (z-score) [8]: 5.26; glycan array binding signal (z-score) [9]: -0.093; glycan array binding signal (z-score) [10]: -0.003

From the supplement of paper PMC8728848
